The text below walks through data of PubChem BioAssay (NCATS).

Several values for one entry are separate records, joined by “and”; a condition that tells them apart may be missing. Identical values can stand only once. Results filed as inconclusive are left out. A structure can be active in one record and inactive in another. A number with no mark means an inactive call. Activity calls are given as the source filed them. Calls follow the shape of the dose curve; as a rule, active = well fitted curve in the direction sought with a large enough effect; inconclusive = small, poorly fitted or top-dose-only effect, or another doubt; inactive = no such curve, though single readings can be large; an effect the other way counts as inactive or inconclusive.

Test [1] has as its target Cellular tumor antigen p53 (Homo sapiens) (UniProt P04637). The test can be described thus: Primary qHTS for small molecule compounds that upregulate eGFP-tagged delta133p53alpha (in N-terminal) cells. (AID 2060322). Also: nearly all actives have a fitted effect of over 75% in size. Also: potency is read from the fitted curve at half-maximal effect.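 As to activation: series mostly up to about 56 µM; 0% = DMSO vehicle and 100% = reference activator.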 Conditions: NCI-H358 eGFP-delta133p53alpha fluorescence, 24 h; activation: hits give high values. The method in brief:
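NCI-H358 cells pre-induced 24 h with 10 ng/ml doxycycline to express N-terminal eGFP-delta133p53alpha, then dosed 24 h at 37C without doxycycline; fixed, Hoechst-stained, GFP intensity by laser scanning cytometry, normalized to DMSO (0%) and 57.5 uM 5-azacytidine (100%).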

In test [2] the target is Aldehyde dehydrogenase, mitochondrial (Homo sapiens) (UniProt P05091). The test can be described thus: qHTS for Inhibitors of the Aldehyde Dehydrogenase Family (ALDH2) Primary screen (AID 2061308).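 Also: plate controls were vehicle for no effect and reference inhibitor for full effect; nearly all actives have a fitted effect of over 55% in size.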
The target in test [3] is Retinaldehyde dehydrogenase 3 (Homo sapiens) (UniProt P47895). Nature of the test: qHTS for Inhibitors of the Aldehyde Dehydrogenase Family (ALDH1A3) Primary screen (AID 2061315).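 Also: plate controls were DMSO vehicle for no effect and reference inhibitor for full effect.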 For orientation: Quantitative high-throughput screening tests each substance at several concentrations.
Test [4] is described as follows: BET inhibitor-based combinations targeting novel dependencies in MECOM-rearranged (r) AML: OCI-AML3 cell line (AID 2202232). Also: nearly all actives have a fitted effect of over 35% in size. Also: potency is read from the fitted curve at half-maximal effect. To be noted: Potency: OCI-AML3 viability. The method in brief: (§1)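 A 48 hr incubation preceded viability reading by CellTiter-Glo, with 15 min room-temperature development. Dose series had 11 points; normalization used DMSO and empty wells; AUC was computed and mean-centered per line as Z-AUC.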

A short description of test [5]: BET inhibitor-based combinations targeting novel dependencies in MECOM-rearranged (r) AML: MV-4-11 cell line (AID 2202233). Also: nearly all actives have a fitted effect of over 45% in size. Also: potency is read from the fitted curve at half-maximal effect. The method in brief: (§2)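 Each compound is tested in an 11-point concentration series against 500 seeded cells/well for 48 hr. The luminescent viability signal is normalized to DMSO and blank wells, then reduced to AUC and a cell-line-centred Z-AUC.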

Test [6] can be described thus: BET inhibitor-based combinations targeting novel dependencies in MECOM-rearranged (r) AML: HNT-34 cell line (AID 2202234). Also: nearly all actives have a fitted effect of over 35% in size. Also: potency is read from the fitted curve at half-maximal effect. The essentials: as §2
Test [7] is described as follows: BET inhibitor-based combinations targeting novel dependencies in MECOM-rearranged (r) AML: SET-2 cell line (AID 2202231). Also: nearly all actives have a fitted effect of over 35% in size. Also: potency is read from the fitted curve at half-maximal effect.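 As to viability: plate controls were DMSO treated cells for no effect and wells without cells for full effect.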 To be noted: SET-2 AML cells viability, CellTiter-Glo luminescence, 48 h; viability: hits give low values, concentration not given here. The method in brief: as §1
(Cellular ATP, detected with luciferase, serves as a proxy for viable cell number.)

A short description of test [8]: BET inhibitor-based combinations targeting novel dependencies in MECOM-rearranged (r) AML: UCSD-AML1 cell line (AID 2202235). Also: nearly all actives have a fitted effect of over 40% in size. Also: potency is read from the fitted curve at half-maximal effect. The method in brief:
as §2

Test [9] can be described thus: BET inhibitor-based combinations targeting novel dependencies in MECOM-rearranged (r) AML: AML-191 cell line (AID 2202236; also: nearly all actives have a fitted effect of over 35% in size; also: potency is read from the fitted curve at half-maximal effect). The essentials: as §1
Test [10] in a line: BET inhibitor-based combinations targeting novel dependencies in MECOM-rearranged (r) AML: AML-194 cell line (AID 2202237; also: nearly all actives have a fitted effect of over 40% in size; also: potency is read from the fitted curve at half-maximal effect). The essentials: as §1
In test [11] the target is Retinaldehyde dehydrogenase 3 (Homo sapiens) (UniProt P47895). Nature of the test: qHTS for Inhibitors of the Aldehyde Dehydrogenase Family (ALDH1A3) Validation screen (AID 2061312). Also: % is scaled to controls: 0 for no effect and ±100 for the full control effect; nearly all actives have a fitted effect of over 45% in size.

Usually viability stands for a read-out of living cells in per cent, often relative to untreated cells.

Cellular tumor antigen p53 (Homo sapiens), sequence (P04637 whole entry, looked up): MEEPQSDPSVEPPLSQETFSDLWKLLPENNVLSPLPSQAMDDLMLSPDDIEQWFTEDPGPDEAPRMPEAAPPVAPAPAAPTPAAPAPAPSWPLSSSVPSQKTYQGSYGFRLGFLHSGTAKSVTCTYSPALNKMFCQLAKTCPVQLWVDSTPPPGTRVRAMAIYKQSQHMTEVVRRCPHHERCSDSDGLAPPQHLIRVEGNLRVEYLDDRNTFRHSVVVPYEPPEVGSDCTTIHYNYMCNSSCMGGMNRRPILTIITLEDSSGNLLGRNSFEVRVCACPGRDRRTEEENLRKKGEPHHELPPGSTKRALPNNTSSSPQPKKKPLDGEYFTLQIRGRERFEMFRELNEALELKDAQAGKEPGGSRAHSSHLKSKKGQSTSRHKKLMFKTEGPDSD

With `CC(C)(C)c1cc(C=O)cc(C(C)(C)C)c1O`, in test [1], the activation is -16.4%.

On to `COCCOCC(OC)OC`, for which, in test [1], the activation is -6.69%.

For the compound `NC1CCN(c2nc3c(cc2F)c(=O)c(C(=O)O)cn3-c2ccc(F)cc2F)C1` (stereo not drawn), the activation in test [1] is 11.9%.

On to `CC(C(=O)O)c1cccc(Oc2ccccc2)c1` (stereo not drawn), for which, in [1], the activation is 32.2%.

Turning to `CCN(CC)CCc1nc(-c2ccccc2)no1`, in [1], the activation is -25.1%.

Consider `Nc1c2c(nc3c1CCC3)CCCC2`, for which, in [1], the activation was -11.7%.

Turning to `CC(C)(O)CC[C@@H](O)[C@](C)(O)[C@H]1CC[C@@]2(O)C3=CC(=O)[C@@H]4C[C@@H](O)[C@@H](O)C[C@]4(C)[C@@H]3CC[C@]12C`, in test [1], the activation was -14.8%.

On to `CCCCCCCCOc1ccccc1C(=O)Nc1ccc(C(=O)OCC[N+](C)(CC)CC)cc1`, for which the activation in test [1] is -5.01%.

On to `CNCC[C@H](Oc1cccc2ccccc12)c1cccs1`, for which, in test [1], the Potency was 17.4 µM (active) and the activation is 8.04%.

Regarding `Cc1cn(-c2cc(NC(=O)c3ccc(C)c(Nc4nccc(-c5cccnc5)n4)c3)cc(C(F)(F)F)c2)cn1`, the Potency in [1] was 30.1 µM (active); in test [4], 1.18 µM (active); in test [5], 1.86 µM (active); in [6] it was 0.0295 µM (active). In [1], the activation is 12.7%. For the same compound, the Potency result in [2] and in test [3] was “inactive” in each case.

As to `Cc1cc(Nc2ncc(Cl)c(Nc3ccccc3S(=O)(=O)C(C)C)n2)c(OC(C)C)cc1C1CCNCC1`, the Potency in test [1] was 7.57 µM (active); in [7], 23.5 µM (active); in test [4], 9.34 µM (active); in test [5], 4.68 µM (active); in test [8] it was 10.5 µM (active); in [9], 16.6 µM (active). The Potency in test [10] was 9.34 µM (active). Moreover, the activation in test [1] was 21.6%. For the same compound, the Potency entry in [2] and in test [3] was “inactive” in each case.

As for `O=C(Nc1cc(C(F)(F)F)cc(C(F)(F)F)c1)c1cc(Cl)ccc1O`, the Potency in test [1] is 3.01 µM (active); in [7], 2.35 µM (active); in [4], 2.09 µM (active); in test [5], 1.86 µM (active); in [8], 1.66 µM (active); in [9] it was 1.18 µM (active). Also, the Potency in [10] is 2.63 µM (active). Besides, in test [1], the activation was 2.31%. The Potency entry in [2] and in [3] was “inactive” in each case.

Consider `COc1cc(N2CCC(N(C)C)CC2)ccc1Nc1ncc(Cl)c(Nc2ccccc2P(C)(C)=O)n1`, for which the Potency in [1] was 2.69 µM (active); in [7], 6.61 µM (active); in test [4], 7.42 µM (active); in [5], 0.0934 µM (active); in [6], 2.63 µM (active); in test [8], 2.63 µM (active). Further, the Potency in test [9] is 9.34 µM (active). In addition, the activation in test [1] was -5.31%. Further, the Potency entry in test [2] and in [3] was “inactive” each time.

With `CCCOc1ccc(C(=O)OCCN(CC)CC)cc1N`, the Potency in test [1] is 24.3 µM (active). In test [1], the activation is 9.6%. The viability in test [7] was 101%. Moreover, the Potency entry in test [4], in [5], in [6], in test [8], in test [9] and in test [10] was “inactive” each time.

In the case of `Cn1c(=O)c(-c2c(Cl)cccc2Cl)cc2cnc(Nc3cccc(C(=O)O)c3)nc21`, the results for the Potency in test [1] and in test [4] were 12 µM (active) and 0.235 µM (active), respectively. For the same compound, the activation in test [1] was 29.6%. Also, the Potency result in test [2], in test [11], in test [3], in test [8], in test [9] and in test [10] was “inactive” each time. Besides, the viability in test [7] was 116%.

Turning to `Cn1c2ccccc2c2c3c(c4c5ccccc5n(CCC#N)c4c21)CNC3=O`, the Potency in test [1] is 16.9 µM (active); in [5], 0.417 µM (active); in test [6] it was 3.32 µM (active); in test [8], 8.33 µM (active); in test [9] it was 3.32 µM (active); in test [10] it was 4.68 µM (active). Further, in [1], the activation is -13.5%. The Potency entry in test [2] and in test [3] was “inactive” each time.

Turning to `CN(C[C@@H]1COCCO1)S(=O)(=O)Nc1ccc2ccc3ncc(-c4cnn(C)c4)cc3c(=O)c2c1`, the Potency in test [1] is 8.63 µM (active); in [5] it was 0.417 µM (active); in [6], 3.32 µM (active); in test [8] it was 5.9 µM (active); in test [9] it was 6.61 µM (active). In addition, the activation in test [1] is -1.43%. Moreover, the Potency result in test [2], in [11] and in test [3] was “inactive” in each case.

`Cc1cc(Nc2nc(N[C@@H](C)c3ncc(F)cn3)ncc2Cl)n[nH]1`: the Potency in test [1] was 21.7 µM (active); in test [7] it was 1.48 µM (active); in test [4] it was 1.32 µM (active); in test [6], 2.63 µM (active); in test [9] it was 0.132 µM (active). In addition, the activation in test [1] was -0.181% and 24.8%. Further, the Potency result in test [2], in test [11] and in test [3] was “inactive” throughout.

For the compound `Cc1ccc(NC(=O)C2(c3ccc4c(c3)OC(F)(F)O4)CC2)nc1-c1cccc(C(=O)O)c1`, in test [1], the Potency was 0.153 µM (active). Further, the activation in test [1] was -10.5%. Moreover, the Potency entry in test [2], in [11], in test [3], in test [4], in test [6] and in test [9] was “inactive” each time. For the same compound, the Potency entry in [10] was “inactive”. Moreover, the viability in [7] was 94.8%.
